Rows were chosen to be rich in hits. Some 3.5% of all compounds tested hit in one or more screens of this group.
Pf apPOL block: Pf-apPOL inhibitors, biochemical, fluorescence | inhibition, % at 10 µM | Recombinant Pf-apPOL, molecular beacon fluorescence, 1.5 h | Plasmodium falciparum apicoplast DNA polymerase (apPOL) | 210,000 tested, 0.25% active
mHTT CaM bind: mutant huntingtin-calmodulin interaction inhibitors – biochemical, AlphaScreen, primary screen | inhibition, % at 15 µM | 190,000 tested, 3.6% active | AlphaScreen His-mHTT/GST-CaM binding, luminescence | P42858;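 note: 0% = both proteins with DMSO and 100% = one protein alone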
* marks the source's active call; other numbers are inactive results; · = no result given; ! = not confirmed by another sample. Cut-off read from the data, not from the text of the source: active = inhibition above about 50%; inactive = the rest.

SMILES | Pf apPOL block | mHTT CaM bind
COc1ccc2[nH]cc(CN3CCC(C(=O)NC4CCCc5ccccc54)CC3)c2c1 (stereo unspecified) | 0 | 69*
CC1NC2(C(=O)N(C/C=C/c3ccccc3)c3ccccc32)C2C(=O)N(c3ccccc3)C(=O)C12 (stereo unspecified) | 3 | 47
COc1ccc(Cl)cc1C(=O)Oc1cc(C)[nH]c(=O)c1[N+](=O)[O-] | -4 | -5
COc1cccc(CNC(=O)CC2CCN(S(=O)(=O)c3c(C)noc3C)CC2)c1 | -6 | 2
CCc1nccn1S(=O)(=O)c1ccc(Cl)cc1 | -4 | 1
COc1ccccc1[C@H]1C(c2ccc(F)cc2)=NN(c2ccccc2)[C@@H]1CO | -8 | 67*
CC(=O)NC(c1ccc(Cl)cc1Cl)c1cc(Cl)c2cccnc2c1O (stereo unspecified) | -10 | 100*
CCOc1cc(/C=C(\C#N)c2nn(CCO)c(N)c2C#N)cc(I)c1OC | 0 | 52*
Cc1ccccc1/C=C1\C(=O)Nc2ccc(Cl)cc21 | -5 | 85*
Cc1c(-c2ccc(/C=C3\SC(=N)NC3=O)o2)ccc([N+](=O)[O-])c1C | 2 | 41
COCC(=O)N1CCc2c(c(C(=O)NCc3ccccc3)nn2C)C1 | 2 | 19
CCN(CC)c1cc2c(c3c1ccn3C)C1CCC2O1 (stereo unspecified) | 2 | 5
COc1ccc(OC)c(/C=C(\C#N)c2[nH]nc(N)c2C#N)c1 | -64 | 61*
CCCN1CCC(=O)N([C@H](COc2ccccc2)CC(C)C)CC1 | -3 | 7
O=C(COc1nsnc1N1CCOCC1)Nc1ccc(Br)cc1 | -6 | 5
Cc1cc(Cl)ccc1OC(C)C(=O)NCc1ccco1 (stereo unspecified) | -1 | -7
Oc1oc(-c2ccc(Cl)cc2)nc1C=Nc1ccc(Cl)cn1 | 62* | -1
CCOc1ccc(CN2CCc3nc(N4CCCC4)ncc3C2)cc1 | 7 | 18
O=[N+]([O-])c1ccc(O)c(C=Nc2cc(C(F)(F)F)ccc2Cl)c1 | -1 | 5
Cc1ccc2[nH]cc(CCN3CC(C(=O)Nc4cccc(Cl)c4)CC3=O)c2c1 (stereo unspecified) | -2 | 47
CC(=O)COc1ccc2c3c(c(=O)oc2c1)CCC3 | -7 | -7
O=c1c(-c2nc3ccccc3s2)c(C(F)(F)F)oc2cc(O)ccc12 | -3 | 8
Cc1cc(C)c(S(=O)(=O)N=C2C=CC(=O)C(Br)=C2)c(C)c1 | -4 | 53*
O=C1S/C(=C\c2ccccc2F)C(=O)N1CNc1cccc(F)c1 | 0 | -4
O=C1c2ccccc2C(=O)c2c1oc1c3c(ccc21)OCN(Cc1cccnc1)C3 | 12 | 94*!
SMILES | Pf apPOL block | mHTT CaM bind
O=C(CC1(O)C(=O)N(Cc2ccc(Cl)cc2)c2ccccc21)c1cccc([N+](=O)[O-])c1 (stereo unspecified) | -2 | 93*
CC(=O)Nc1nc(SCSc2n[nH]c(NC(C)=O)n2)n[nH]1 | · | -8
COc1ccc(C2/C=C\CN(C(=O)c3ccc(C)cc3)CC(=O)N2Cc2ccc(F)cc2)cc1 (stereo unspecified) | -3 | 75*
O=C(NCCc1ccncc1)C1CN(S(=O)(=O)c2ccccc2)CC12CCCCC2 (stereo unspecified) | 1 | -5
CCN1C(=O)NC(=O)/C(=C/c2cn(CC(=O)NCCCOC)c3ccccc23)C1=O | -2 | 4
COCCn1cc2c3c(cccc31)CN(C(=O)Cc1ccccc1Cl)CC2 | -1 | 71*
N=C1S/C(=C\c2ccc(-c3cccc(C(=O)O)c3)o2)C(=O)N1c1nonc1N | -1 | 47
C=CCOc1ccc(C2CC(=O)Nc3c2c(C)nn3-c2nc3ccccc3s2)cc1OC (stereo unspecified) | -4 | 19
O=C(Nc1ccc(F)cc1)C1CC(=O)N(CCc2c[nH]c3ccc(Cl)cc23)C1 (stereo unspecified) | -11 | 55*
COC(CNC(=O)c1c[nH]c2ccc(S(=O)(=O)N3CC(C)CC(C)C3)cc2c1=O)OC (stereo unspecified) | -3 | 8
CCc1oc2cc(O)ccc2c(=O)c1-c1nc2ccccc2n1C | -2 | 0
Cc1ccccc1-n1nc2c(c1NC(=O)/C=C/c1ccccc1)CSC2 | -4 | 81*
CC(=O)n1c(C=Nc2ccc(Cl)cc2)c(O)c2ccccc21 | -1 | -2
COc1ccc(-c2csc(Nc3ccc(C(=O)O)cc3)n2)cc1 | 2 | 15
CCOc1ccc(CC2SC(=N)NC2=O)cc1 (stereo unspecified) | -3 | 5
COc1ccc(N2C(N)=C(C#N)C(c3ccc(F)cc3)C3=C2CC(C)(C)CC3=O)cc1 (stereo unspecified) | 0 | 13
COc1ccc(C2/C=C\CN(C(=O)Oc3ccc(C(F)(F)F)cc3)CC(=O)N2Cc2ccc(F)cc2)cc1 (stereo unspecified) | -1 | 79*
CC1(C)OC(=O)C(=Cc2ccc(-c3ccccc3[N+](=O)[O-])o2)C(=O)O1 | 5 | 1
COc1ccccc1N1CCN(C(=O)CC(c2ccccc2)c2ccccc2)CC1 | 2 | 76*
COc1cc(CN2CCN(c3ccc(C(C)=O)cc3)CC2)cc(I)c1O | -2 | 55*
COc1cccc(OC)c1OCC(O)CN1CCN(c2ccccc2F)CC1 (stereo unspecified) | -4 | 5
S=C(c1ccc(C(=S)N2CCOCC2)cc1)N1CCOCC1 | · | -5
Cc1ccc2oc(-c3ccc(Cl)c(NC(=O)c4ccccc4Br)c3)nc2c1 | -5 | 1

Assay outcomes: PubChem, University of Kansas High Throughput Screening Laboratory
